The source of these data is the supplement of paper PMC12067926.

Unmarked numbers belong to inactive results.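 Rule for the calls: active = growth AUC significantly below the DMSO wells by Dunnett test; inactive = the rest.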

The experiment relates to Community 7. The experiment in a line: relative growth (AUC of 72 h growth curve relative to DMSO control, dAUC) (ratio); higher = more growth (less inhibition), active = hit call of the paper. The following applies: 20 µM. The gist of the method:
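Relative growth (dAUC) is the spline-integrated area under the growth curve divided by the mean of the DMSO-only control wells. Cultures were isolates from Icelandic stream sediments and Silwood Park soil, plus whole sediment communities, grown to carrying capacity in Luria–Bertani medium and diluted 1:100 into 96-well plates containing each chemical at 20 µM (1% DMSO). A600 was read hourly for 72 h on a plate reader, with brief shaking before each read, and values were averaged over three biological replicates.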
Regarding `CNC(=O)CSP(=S)(OC)OC`, the relative growth was 1.12.
As for `N#CCNC(=O)c1cnccc1C(F)(F)F`, the relative growth was 1.01.
Then `COP(=O)(OC)OC=C(Cl)Cl`, with 1.09; and `CCc1cc(C)cc(CC)c1-c1c(OC(=O)C(C)(C)C)n2n(c1=O)CCOCC2`, with 1.05.
Then `CCOc1ccc(C(C)(C)COCc2cccc(Oc3ccccc3)c2)cc1`, with 1.04; and `COc1ncc(F)c2nc(S(=O)(=O)Nc3c(F)cccc3F)nn12`, with 0.948; and `O=[N+]([O-])c1cc(C(F)(F)F)c(Cl)c([N+](=O)[O-])c1Nc1ncc(C(F)(F)F)cc1Cl`, with 0.794.
The result for `COP(=S)(OC)Oc1ccc(SC)c(C)c1` reads 0.973; that for `CCCCCCCCCCCCNC(=N)N`, 0.993; that for `CC(C)NC(=O)N1CC(=O)N(c2cc(Cl)cc(Cl)c2)C1=O`, 1.07.
Turning to `CCCCOC(=O)[C@H](C)Oc1ccc(Oc2ccc(C#N)cc2F)cc1`, the relative growth is 1.07.
On to `CCc1cccc(C)c1N(C(=O)CCl)[C@@H](C)COC`, for which the relative growth was 1.12.
`CC(C1CC1)C(O)(Cn1cncn1)c1ccc(Cl)cc1` (configuration not stated): the relative growth was 1.02.
As for `CC(COc1ccc(Oc2ccccc2)cc1)Oc1ccccn1` (configuration not stated), the relative growth is 1.05.
Then `CCNc1nc(Cl)nc(NC(C)C)n1`, with 1.01; and `N#C/N=C1\SCCN1Cc1ccc(Cl)nc1`, with 0.846; and `CCCC1COC(Cn2cncn2)(c2ccc(Cl)cc2Cl)O1` (configuration not stated), with 1.08.
Then `COc1cc(C)c(C(=O)c2c(OC)ccc(Br)c2C)c(OC)c1OC`, with 0.987; and `C/C(=N\C#N)N(C)Cc1ccc(Cl)nc1`, with 1.02; and `CCCCN(CCCC)SN(C)C(=O)Oc1cccc2c1OC(C)(C)C2`, with 1.13.
The result for `N#Cc1c(Cl)c(Cl)c(Cl)c(C#N)c1Cl` reads 0.891.
`Cc1nc(N(C)C)nc(OC(=O)N(C)C)c1C`: the relative growth was 1.12.
Then `CC(C)CC(C)c1sccc1NC(=O)c1cn(C)nc1C(F)(F)F` (configuration not stated), with 1.06.
The result for `Fc1ccc(Oc2ccnc3cc(Cl)cc(Cl)c23)cc1` reads 0.843; that for `CC1(C)C(C=C(Cl)Cl)C1C(=O)OCc1cccc(Oc2ccccc2)c1` (configuration not stated), 1.08; that for `Oc1ccccc1-c1ccccc1`, 1.12.
In the case of `CCC(C)c1ccccc1OC(=O)NC` (configuration not stated), the relative growth is 1.02.
Take `CN/C(=N\[N+](=O)[O-])NCc1cnc(Cl)s1`: the relative growth was 1.06.
Then `O=C(O)c1nc(Cl)ccc1Cl`, with 1.17; and `CC1(C)[C@H](/C=C(\Cl)C(F)(F)F)[C@@H]1C(=O)OC(C#N)c1cccc(Oc2ccccc2)c1` (some centres not stated), with 1.19; and `O=C(NC(=O)c1c(F)cccc1F)Nc1ccc(OC(F)(F)C(F)OC(F)(F)F)c(Cl)c1` (configuration not stated), with 1.11.
Then `O=C1C=C(N(Cc2ccc(Cl)nc2)CC(F)F)CO1`, with 0.945.
The result for `O=C(O)COc1ccc(Cl)cc1Cl` reads 1.08.
For `COc1ccc(C(=CC(=O)N2CCOCC2)c2ccc(Cl)cc2)cc1OC` (mixture of isomers), the relative growth was 0.947.
For `CCN(CC)c1nc(C)cc(OP(=S)(OC)OC)n1`, the relative growth was 0.988.
Then `Oc1ccc(Cl)cc1Cc1cc(Cl)ccc1O`, with 0.862; and `N#CC(CCc1ccc(Cl)cc1)(Cn1cncn1)c1ccccc1` (configuration not stated), with 0.96.
